We go through 13 compounds from PubChem BioAssay (NCI).

This is part of a sample that, as a whole, favours compounds with a hit. Of some 83,000 tested, about 20% had one in any assay.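 Interpretation: 100, growth as untreated; towards 0, rising growth inhibition; 0, no net growth; 0 to -100, cell death. Compounds scoring below 10 were considered active.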 Unmarked numbers belong to inactive results. Calls of active or inactive are those of the source.

Common to all, as to experiment: NCI-60 one-dose screen, 48 h (100 = growth as untreated, 0 = no growth, -100 = all killed)
Common to all, as to conditions: 10 µM unless noted

Assay [1] has as its system HCT-15 colon.
The test system of assay [2] is HT29 colon.
The subject of assay [3] is SNB-75 CNS.
Assay [4] concerns SNB-19 CNS.
The test system of assay [5] is U251 CNS.
Assay [6] deals with PC-3 prostate.
For assay [7], the system named is SK-MEL-5 melanoma.
The subject of assay [8] is UACC-62 melanoma.
The test system of assay [9] is LOX IMVI melanoma.
Assay [10] relates to SK-MEL-28 melanoma.

`CCC(C)NCC(=O)O` (stereo not given): the growth in assay [1] was 88.5%; in [2], 78.8%; in assay [3], 90.9%; in assay [4] it was 107%; in assay [5] it was 98.7%; in assay [6], 102%. The growth in assay [7] was 97.5%; in [8], 108%; in assay [9] it was 109%; in assay [10], 104%.

Regarding `O=C(COc1ccccc1)N1N=C(c2ccc(Cl)cc2)CC1c1c[nH]c2ccccc12` (stereo not given), the growth in assay [1] is 62.1%; in assay [2] it was 90.4%; in [3] it was 66.6%; in assay [4], 93.3%; in assay [5] it was 58%; in assay [6] it was 63.2%. The growth was 85.5% in assay [7], 70.9% in assay [8], 59.1% in assay [9] and 104% in assay [10].

As to `Cc1cc(N/C=c2\sc3ncnn3c2=O)no1`, the growth in assay [1] is 94.6%; in assay [2], 102%; in [3], 91.3%; in [4], 95.2%; in assay [5], 105%; in assay [6] it was 97.7%. The growth in [7] was 99.2%; in assay [8], 94%; in assay [9], 97.3%; in assay [10] it was 104%.

`COc1cccc(NC(=O)Cn2cc3c(=O)oc4ccccc4c3n2)c1`: the growth in [1] was 109%; in assay [2], 105%; in [3], 64.7%; in [4], 102%; in assay [5], 125%; in [6], 97.4%. Further, the growth in assay [7] is 100%; in assay [8], 100%; in assay [9], 113%; in assay [10] it was 94%.

For `COc1cccc(-c2nc3sccn3c2-c2ccnc(NCCNS(=O)(=O)c3ccccc3)n2)c1`, the growth in [1] is 42.9%; in assay [2], 34%; in [3], 79.8%; in assay [4], 97.3%; in [5], 71.9%; in assay [6] it was 69.2%. Besides, the growth in assay [7] was 28.2%; in [8], 32.5%; in assay [9], 48%; in [10] it was 66.4%.

With `COc1cc(CCn2nnc3c(NCCCCO)ncnc32)cc(OC)c1`, the growth was 102% in assay [1]; 112% in assay [2]; 84.4% in [3]; 106% in assay [4]; 99.5% in [5]; 88.3% in assay [6]. Moreover, the growth was 99.1% in [7], 104% in assay [8], 102% in assay [9] and 109% in assay [10].

For `O=S(=O)(NCCCNc1cc(-c2cn(-c3ccccc3)nc2-c2cccc(O)c2)ccn1)c1ccc(Br)cc1`, the growth was -18.7% (active) in assay [1]; -24.4% (active) in [2]; 25.8% in assay [3]; 27.3% in assay [4]; 4.89% (active) in [5]; 4.26% (active) in [6]. Further, the growth in [7] is -56.3% (active); in [8] it was -5.16% (active); in assay [9], -29.5% (active); in assay [10], -36.2% (active).

For the compound `COc1cccc2cc(-c3cc4ccccc4[nH]3)/c(=N/C(=S)Nc3ccccc3)oc12`, the growth in [1] is 89.2%; in assay [2], 81.8%; in assay [3] it was -45.3% (active); in assay [4], 66.1%; in [5] it was 77%; in [6], 68.8%. The growth in assay [7] was 76.1%; in assay [8] it was 76%; in assay [9], 80%; in assay [10], 80.1%.

Consider `CCN(CC)CCSc1c2ccc(Cl)cc2nc2ccc(OC)cc12`, for which the growth is 47.4% in [1]; 34.8% in [2]; 110% in assay [3]; 92% in assay [4]; 93% in assay [5]; 91.4% in assay [6]. The growth in assay [7] was 103%; in [8], 93.2%; in assay [9] it was 36.7%; in [10], 113%.

For `O=C1Nc2cc(Cl)ccc2/C1=C/c1ccc(N2CCOCC2)s1`, the growth in [1] is 112%; in [2] it was 97.3%; in assay [3], 101%; in assay [4], 86.6%; in assay [5], 96.7%; in [6], 92.5%. The growth is 104% in [7], 103% in assay [8], 106% in assay [9] and 114% in assay [10].

For `CCn1cc(C2NC(=O)c3cc(F)ccc3N2)c2cccc(Cl)c21` (stereo not given), the growth in assay [1] was 9.89% (active); in assay [2], 3.35% (active); in assay [3] it was -24.9% (active); in [4], 34.3%; in assay [5], -14.2% (active); in assay [6], 22.3%. The growth in assay [7] is 19.3%; in assay [8], 28.2%; in assay [9], 16.5%; in assay [10] it was 58.2%.

As for `Cn1c(=O)c2c(nc3n2CCN(CCc2ccc(OCCN4CCOCC4)cc2)C3)n(C)c1=O`, the growth in assay [1] is 105%; in assay [2] it was 107%; in assay [3], 101%; in [4] it was 108%; in assay [5], 105%; in assay [6], 94.1%. For the same compound, the growth was 94.2% in [7], 98.8% in assay [8], 97% in [9] and 111% in [10].

Consider `Cc1ccc2c(c1)C(=O)C(c1c(-c3[nH]c(=O)c4ccc(C)cc4c3O)c(O)c3ccccc3c1O)=NC2=O`, for which the growth is 13.7% in [1]; 21.7% in assay [2]; 14.4% in assay [3]; 26.3% in [4]; -16.2% (active) in assay [5]; 2.45% (active) in assay [6]. The growth was 25.8% in assay [7], 29.5% in assay [8], 12.1% in [9] and 34.9% in assay [10].
